One experiment concerns WaGa. Kind of experiment: qHTS assay to identify novel small-molecules to repurpose for Merkel cell carcinoma treatment (AID 1296009). Note: nearly all actives have a fitted effect of over 60% in size. To be noted: MCC and control cell lines, CellTiter-Glo viability, 72 h; series mostly up to 46 µM. The gist of the method: (§1)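 Cell viability, measured as CellTiter-Glo luminescence, was normalized between DMSO and no-cell wells. The cells had been exposed to 8- or 11-point compound dilutions for 72 hr at 37 degree celsius.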

For another experiment, the system named is C33A. Put plainly: Primary qHTS to identify gynecologic anti-cancer compounds using libraries of approved drugs and bioactive compounds (AID 1345084). Note: nearly all actives have a fitted effect of over 55% in size. The settings on record: Gynecologic cancer cell panel viability, ATPlite luminescence, 48 h; series mostly up to 57.5 µM. Summed up: (§2)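 48 h compound exposure at 37 C, 5% CO2; five-point qHTS. ATPlite luminescence readout of cell ATP.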

For another experiment, the system named is Es-2. The description is as above. The settings on record: Gynecologic cancer cell panel viability, ATPlite luminescence, 48 h; series mostly up to 57.5 µM. The gist of the method: as §2
A further experiment deals with JEG-3. The experiment is described as above. To be noted: Gynecologic cancer cell panel viability, ATPlite luminescence, 48 h; series mostly up to 57.5 µM. Summed up:
as §2

Another experiment concerns CAOV3. The experiment is described as above. The settings on record: Gynecologic cancer cell panel viability, ATPlite luminescence, 48 h; series mostly up to 57.5 µM. The gist of the method: as §2
(ATP-based viability assays read luminescence as a measure of living cells.)

A further experiment concerns CASKI. The experiment is described as above. The settings on record: Gynecologic cancer cell panel viability, ATPlite luminescence, 48 h; series mostly up to 57.5 µM. The gist of the method: as §2
The subject of a further experiment is HeLa. The experiment is described as above. The settings on record: Gynecologic cancer cell panel viability, ATPlite luminescence, 48 h; series mostly up to 57.5 µM. The gist of the method:
as §2

The subject of a further experiment is Hek293T. The description is as above. To be noted: Gynecologic cancer cell panel viability, ATPlite luminescence, 48 h, control line for the selectivity index; series mostly up to 57.5 µM. Summed up:
as §2

The subject of the next experiment is OV90. Described as above. To be noted: Gynecologic cancer cell panel viability, ATPlite luminescence, 48 h; series mostly up to 57.5 µM. Summed up:
as §2

The subject of a further experiment is UISO. Put plainly: qHTS assay to identify novel small-molecules to repurpose for Merkel cell carcinoma treatment (AID 1296009). Note: nearly all actives have a fitted effect of over 60% in size. To be noted: MCC and control cell lines, CellTiter-Glo viability, 72 h; series mostly up to 46 µM. Summed up:
as §1
Background: qHTS replaces the single test concentration by a dilution series.

Results filed as inconclusive are left out. Calls of active or inactive are those of the source. Calls come from the whole dose curve; as a rule, active = well fitted curve in the direction sought with a large enough effect; inconclusive = small, poorly fitted or top-dose-only effect, or another doubt; inactive = no such curve, though single readings can be large; an effect the other way counts as inactive or inconclusive.
Potency is the fitted concentration of half-maximal effect.

Consider `Nc1nc(N)c2nc(-c3ccccc3)c(N)nc2n1`, for which the results for the Potency with WaGa, with C33A and in the experiment on Es-2 were 26.6 µM (active), 10 µM (active) and 15.8 µM (active), respectively. In the experiment on JEG-3, the Potency result is “inactive”.
On to `CN(C)CCCN1c2ccccc2Sc2ccccc21`, for which the Potency entry in the experiment with C33A, with CAOV3, in the experiment with CASKI, in the experiment on Es-2, in the experiment on HeLa and in the experiment on Hek293T was “inactive” each time. In addition, the Potency entry in the experiment on JEG-3 is “inactive”.
Consider `C[N+](C)(C)CCCCCCCCCC[N+](C)(C)C`, for which the Potency entry in the experiment with C33A, in the experiment with CASKI, in the experiment on Es-2, in the experiment on Hek293T, in the experiment on JEG-3 and with OV90 was “inactive” in each case.
For `Nc1c2c(nc3ccccc13)CCCC2O` (centres undefined), the Potency entry with WaGa, with C33A, in the experiment on CAOV3, in the experiment on CASKI, in the experiment on Es-2 and with Hek293T was “inactive” throughout. In addition, the Potency result in the experiment with JEG-3 and in the experiment on OV90 was “inactive” in each case.
For `c1cc(CN2CCCCC2)cc(OCCCNc2nc3ccccc3s2)c1`, the Potency result in the experiment on C33A, with CAOV3, in the experiment with CASKI, in the experiment on Es-2 and in the experiment on JEG-3 was “inactive” each time.
For the compound `C[C@]12CC[C@@H]3c4ccc(O)cc4C[C@@H](CCCCCCCCCS(=O)CCCC(F)(F)C(F)(F)F)[C@H]3[C@@H]1CC[C@@H]2O` (some centres undefined), the Potency result with WaGa, in the experiment on C33A, in the experiment with CAOV3, with CASKI, with Es-2 and in the experiment on HeLa was “inactive” in each case. The Potency result with Hek293T, in the experiment on JEG-3 and in the experiment on OV90 was “inactive” in each case.
In the case of `CCC(=O)c1ccc2c(c1)N(CCCN(C)C)c1ccccc1S2`, the Potency result in the experiment with C33A, with CASKI, in the experiment on Es-2, in the experiment with HeLa, with Hek293T and in the experiment on JEG-3 was “inactive” each time.
As for `OCCN1CCN(CC/C=C2/c3ccccc3Sc3ccc(C(F)(F)F)cc32)CC1`, the Potency entry in the experiment with C33A, in the experiment with CASKI, in the experiment on HeLa and in the experiment on JEG-3 was “inactive” throughout. Besides, the Potency in the experiment on OV90 was 10 µM (active).
For `COc1ccc2c(c1OC)C(=O)O[C@@H]2[C@H]1c2c(cc3c(c2OC)OCO3)CCN1C`, the Potency result with C33A, with Es-2, in the experiment with HeLa, with Hek293T, in the experiment with JEG-3 and in the experiment on OV90 was “inactive” throughout.
On to `COCC(=O)O[C@]1(CCN(C)CCCc2nc3ccccc3[nH]2)CCc2cc(F)ccc2[C@@H]1C(C)C`, for which the Potency result in the experiment on Es-2, in the experiment on HeLa and with Hek293T was “inactive” in each case. For the same compound, the Potency in the experiment on OV90 was 22.4 µM (active).
`CN(C)CCCN1c2ccccc2Sc2ccc(C(F)(F)F)cc21`: the Potency in the experiment on WaGa was 26.6 µM (active). The Potency result in the experiment on JEG-3 is “inactive”.
With `COCCCC/C(=N\OCCN)c1ccc(C(F)(F)F)cc1`, the Potency result with Hek293T and in the experiment on JEG-3 was “inactive” throughout.
Regarding `Cc1nnc(SCC2=C(C(=O)O)N3C(=O)[C@@H](NC(=O)Cn4cnnn4)[C@H]3SC2)s1`, the Potency entry with UISO, in the experiment on C33A, with CAOV3, with CASKI, in the experiment with Es-2 and in the experiment with Hek293T was “inactive” in each case. Besides, the Potency result with JEG-3 and in the experiment with OV90 was “inactive” each time.
Take `Cc1cc(C)c(/C=C2\C(=O)Nc3ccccc32)[nH]1`: the Potency entry in the experiment with WaGa, with C33A, with CAOV3, with CASKI, in the experiment with Es-2 and in the experiment with Hek293T was “inactive” each time. The Potency result in the experiment with JEG-3 and in the experiment on OV90 was “inactive” each time.
For `CC(C)COCC(CN(Cc1ccccc1)c1ccccc1)N1CCCC1` (centres undefined), the Potency in the experiment on CAOV3 and in the experiment with OV90 was 25.1 µM (active) throughout. The Potency result in the experiment on CASKI and in the experiment on Es-2 was “inactive” in each case.
Consider `CCCCNc1c(C(=O)OCC)c(C)nc2c1cnn2CC`, for which the Potency entry in the experiment on WaGa, in the experiment on C33A, in the experiment with CAOV3, in the experiment on CASKI, with Es-2 and in the experiment with HeLa was “inactive” each time. Besides, the Potency entry in the experiment on Hek293T, with JEG-3 and with OV90 was “inactive” throughout.
Regarding `Fc1ccc(C(c2ccc(F)cc2)N2CCN(C/C=C/c3ccccc3)CC2)cc1`, the Potency entry in the experiment on UISO, in the experiment on Es-2, in the experiment on HeLa, in the experiment on Hek293T and in the experiment with JEG-3 was “inactive” in each case.
Turning to `COC(=O)[C@@H](N)Cc1ccc(O)c(O)c1`, the Potency result with UISO, in the experiment on C33A, in the experiment on CAOV3, in the experiment with CASKI, in the experiment on Es-2 and with Hek293T was “inactive” each time. Also, the Potency entry in the experiment on JEG-3 and in the experiment with OV90 was “inactive” throughout.
Consider `COC(=O)C1=C(C)NC(C)=C(C(=O)OC(C)(C)CN(C)CCC(c2ccccc2)c2ccccc2)C1c1cccc([N+](=O)[O-])c1` (centres undefined), for which the Potency entry with C33A, in the experiment with CAOV3, in the experiment with CASKI, in the experiment with Es-2, in the experiment on Hek293T and in the experiment with JEG-3 was “inactive” throughout. Further, the Potency result in the experiment with OV90 is “inactive”.
On to `CCc1c(C)[nH]c2c1C(=O)C(CN1CCOCC1)CC2` (centres undefined), for which the Potency result in the experiment with UISO, in the experiment with C33A, in the experiment with CAOV3, in the experiment with CASKI, in the experiment on Es-2 and with Hek293T was “inactive” throughout. Further, the Potency entry in the experiment with JEG-3 and in the experiment on OV90 was “inactive” in each case.
`COCCOC(=O)C1=C(C)NC(C)=C(C(=O)OC(C)C)C1c1cccc([N+](=O)[O-])c1` (centres undefined): the Potency in the experiment with WaGa was 26.6 µM (active). The Potency result in the experiment on C33A, with CAOV3, in the experiment on CASKI, with Es-2, in the experiment on HeLa and with Hek293T was “inactive” in each case. The Potency result in the experiment on JEG-3 and with OV90 was “inactive” throughout.
As to `O=C1NCN(c2ccccc2)C12CCN(CCCC(c1ccc(F)cc1)c1ccc(F)cc1)CC2`, the Potency was 31.6 µM (active) in the experiment on CAOV3, 31.6 µM (active) in the experiment on Es-2, 31.6 µM (active) in the experiment with JEG-3 and 20 µM (active) with OV90.
With `COC(=O)C1=C(C)NC(C)=C(C(=O)OCCN(C)Cc2ccccc2)C1c1cccc([N+](=O)[O-])c1` (centres undefined), the Potency in the experiment with UISO is 23.7 µM (active). Further, the Potency result with C33A, in the experiment with CASKI, in the experiment with Es-2 and with JEG-3 was “inactive” throughout.

For the origin of these results see PubChem BioAssay (NCATS).
